According to PubChem BioAssay (NCATS):
“And” between values parts separate entries of the source, which are not always exact repeats. Identical values can stand only once. Records with an inconclusive call do not appear. Where a call stands in place of a potency, no number is given. The source made the active and inactive calls. Unless noted, the call rests on the fitted dose curve; in most records, active means well fitted curve in the direction sought with a large enough effect; inconclusive means small, poorly fitted or top-dose-only effect, or another doubt; inactive means no such curve, though single readings can be large; an effect the other way counts as inactive or inconclusive.

Legend:
[1] = biological target: Voltage-gated inwardly rectifying potassium channel KCNH2 (Homo sapiens) (UniProt Q12809); assay: qHTS Assay for Small Molecule Inhibitors of the Human hERG Channel Activity (AID 588834);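 further: lower thallium flux fluorescence means stronger hERG block; nearly all actives have a fitted effect of over 50% in size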; further: potency means the concentration at half of the fitted maximal effect
Method in brief: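 Homogeneous FluxOR thallium flux assay using hERG-expressing U2OS cells (BacMam). Compound treatment about 10 minutes preceded stimulation; reduced fluorescence taken as channel block.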

[2] = biological target: Luciferin 4-monooxygenase (Photinus pyralis) (UniProt P08659); assay: Biochemical firefly luciferase enzyme assay for NPC (AID 624030); further: nearly all actives have a fitted effect of over 70% in size; further: potency means the concentration at half of the fitted maximal effect
Method in brief: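 Counter-screen for direct inhibition of the luciferase enzyme by approved-drug library compounds, run at 10 nM enzyme in 50 mM Tris acetate (final). Luminescence was read within 5 min of enzyme-buffer addition and normalized to PTC124 versus DMSO (0%).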

[3] = S16 Schwann cell viability assay (CellTiter-Glo assay) (AID 624031); further: nearly all actives have a fitted effect of over 70% in size; further: potency means the concentration at half of the fitted maximal effect
Method in brief: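 This viability control uses native rat S16 Schwann cells grown in DMEM plus 10% FBS. After a 24 h compound treatment at 37 °C, CellTiter-Glo luminescence reports ATP content, scaled against DMSO-treated and cell-free wells.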

[4] = S16 Schwann cell PMP22 intronic element firefly luciferase assay (AID 624032); further: nearly all actives have a fitted effect of over 30% in size; further: potency means the concentration at half of the fitted maximal effect
Method in brief: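 Rat S16 Schwann cells stably carrying a PMP22 intronic element-driven Fluc reporter were seeded overnight, then exposed to compounds for 24 h at 37 °C. Luminescence was normalized to PTC124 (positive control) and DMSO (0% activity).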

[5] = S16 Schwann cell PMP22 intronic element beta-lactamase assay (AID 624044; calls by dose curve; further: nearly all actives have a fitted effect of over 15% in size; further: potency means the concentration at half of the fitted maximal effect)
Method in brief: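 Beta-lactamase reporter under a PMP22 intronic regulatory element in stable S16 rat Schwann cells; 24 h compound exposure. 460 nm blue signal normalized between DMSO (0%) and potassium clavulanate, with 535 nm FRET tracking viability; curves classed by r2 and response.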

[6] = biological target: Glucagon-like peptide 1 receptor (Homo sapiens) (UniProt P43220); assay: qHTS of GLP-1 Receptor Agonists: LOPAC Validation (AID 624148);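 further: higher luminescence signal means agonism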
Method in brief: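 HEK293 cells stably co-expressing a cAMP-responsive luciferase reporter and a hypersensitive GLP-1R were plated 12 h at 37 °C and exposed to compounds for 4-6 hr at 37 °C, 5% CO2. Luminescence was read 12 min after adding detection reagent.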

[7] = qHTS of Nrf2 Activators: LOPAC Validation (AID 624149)
Method in brief: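 AREc32_Fluc cells, 1000/well, OPTI-MEM + 5% FBS, o/n 37 deg C 5% CO2; compound pin-transfer, 24 hr 37 deg C; Steady-Glo 30 min RT, luminescence read.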

[8] = biological target: Glutaminase kidney isoform, mitochondrial (Homo sapiens) (UniProt O94925); assay: qHTS for Inhibitors of Glutaminase (GLS): LOPAC Validation (AID 624146);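 further: glutamate product detected by oxidase and peroxidase coupled Amplex red fluorescence gain; nearly all actives have a fitted effect of over 60% in size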
Method in brief: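 Two-point fluorescence kinetic (t0, 30 min RT) for hKGA; glutamate detected via glutamate oxidase–HRP–Amplex Red. Substrate: 1 mM L-glutamine solution; buffer 45 mM KH2PO4, pH 8.2.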

[9] = qHTS of Trypanosoma Brucei Inhibitors: LOPAC Validation (AID 624147)
Method in brief: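 Screened from lowest to highest concentration, compounds were pinned into TbPYK/substrate mixtures, and ADP (130 uM final) was added. Plates sat at room temperature for 45 min prior to Kinase-Glo Plus detection by luminescence.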

[10] = HTS Assay for Allosteric Antagonists of the Human D2 Dopamine Receptor: Hit Validation in HTRF (AID 624455)
Method in brief: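 HTRF read-out; cells stably expressing D1 receptor; hits scored for inhibition of D1-mediated response. Primary screen: calcium flux, force-coupled inducible Hek293 Trex D2 line, antagonism vs EC80 dopamine.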

[11] = Cytotoxicity counterscreen for NFkB agonists and antagonists (AID 624476); further: potency means the concentration at half of the fitted maximal effect
[12] = qHTS Assay for Identification of Small Molecule Agonists for NFkB Signaling Pathway. (AID 624478);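 further: compounds tested together with TNF alpha at its EC50 of 10 pM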
Method in brief: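 Read-out: 460/530 nm emission at 405 nm excitation after 2 h LiveBLAzer loading; ME-180 NFkB-bla reporter cells exposed 5 h at 37 C to compounds with 10 pM TNF alpha final.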

[13] = qHTS Assay for Identification of Small Molecule Antagonists for NFkB Signaling Pathway. (AID 624479; calls by dose curve;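 further: pathway stimulated with TNF alpha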; further: potency means the concentration at half of the fitted maximal effect)
[14] = Cell Proliferation Assay against the TMD8 Cell Line (AID 651645); settings: TMD8 DLBCL cell line proliferation/viability; at 46.1 µM (top of the series);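 further: cells exposed to compound for 48 h before reading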
Method in brief: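 Cell viability of the ABC DLBCL line TMD8 is measured by CellTiter-Glo luminescence following a 48-hour incubation with compound. Percent activity uses DMSO as 100% and 9.2 uM bortezomib (final) as 0%.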

[15] = Cell Proliferation Assay against the HBL1 Cell Line (AID 651646); settings: HBL1 DLBCL cells; at 46.1 µM (top of the series);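 further: cells exposed to compound for 48 h before reading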
Method in brief: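 After a 48 h incubation of 500 HBL1 cells/well in phenol red-free RPMI plus 5% FBS, relative luciferase units from CellTiter-Glo gave percent activity against DMSO and 9.2 uM bortezomib (final) controls.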

Sequence of Glucagon-like peptide 1 receptor (Homo sapiens) (P43220 whole entry, looked up): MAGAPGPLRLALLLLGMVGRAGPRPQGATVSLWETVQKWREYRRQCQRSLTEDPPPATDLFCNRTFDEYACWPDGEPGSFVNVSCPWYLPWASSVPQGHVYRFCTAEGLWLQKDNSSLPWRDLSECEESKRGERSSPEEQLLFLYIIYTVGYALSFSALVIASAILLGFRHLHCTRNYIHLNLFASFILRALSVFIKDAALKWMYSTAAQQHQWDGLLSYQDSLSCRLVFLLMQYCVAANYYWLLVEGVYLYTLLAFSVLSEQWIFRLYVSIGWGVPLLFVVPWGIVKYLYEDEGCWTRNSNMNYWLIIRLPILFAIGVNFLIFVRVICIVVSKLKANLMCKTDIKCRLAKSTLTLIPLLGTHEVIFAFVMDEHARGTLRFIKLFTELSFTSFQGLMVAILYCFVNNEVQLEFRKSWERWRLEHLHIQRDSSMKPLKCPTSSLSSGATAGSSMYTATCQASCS
Sequence of Glutaminase kidney isoform, mitochondrial (Homo sapiens) (O94925 whole entry, looked up, canonical isoform): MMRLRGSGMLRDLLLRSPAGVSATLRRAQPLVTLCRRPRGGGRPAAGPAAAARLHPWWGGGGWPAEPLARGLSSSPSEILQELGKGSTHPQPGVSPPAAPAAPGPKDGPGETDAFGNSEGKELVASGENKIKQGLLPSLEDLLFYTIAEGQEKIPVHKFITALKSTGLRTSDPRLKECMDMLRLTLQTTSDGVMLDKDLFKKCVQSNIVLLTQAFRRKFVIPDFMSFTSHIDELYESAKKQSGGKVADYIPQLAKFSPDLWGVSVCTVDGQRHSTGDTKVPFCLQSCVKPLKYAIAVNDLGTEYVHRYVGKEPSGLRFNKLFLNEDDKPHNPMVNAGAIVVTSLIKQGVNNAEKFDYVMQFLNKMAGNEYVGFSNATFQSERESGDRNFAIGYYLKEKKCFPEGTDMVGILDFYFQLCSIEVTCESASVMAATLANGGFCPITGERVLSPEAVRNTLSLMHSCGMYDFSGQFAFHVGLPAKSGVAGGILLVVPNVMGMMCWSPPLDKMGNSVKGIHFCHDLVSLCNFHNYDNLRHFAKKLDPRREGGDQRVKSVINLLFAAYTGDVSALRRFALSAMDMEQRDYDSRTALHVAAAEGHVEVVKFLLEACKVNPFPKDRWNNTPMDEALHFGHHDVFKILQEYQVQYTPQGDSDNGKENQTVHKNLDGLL
Sequence of Voltage-gated inwardly rectifying potassium channel KCNH2 (Homo sapiens) (Q12809 whole entry, looked up): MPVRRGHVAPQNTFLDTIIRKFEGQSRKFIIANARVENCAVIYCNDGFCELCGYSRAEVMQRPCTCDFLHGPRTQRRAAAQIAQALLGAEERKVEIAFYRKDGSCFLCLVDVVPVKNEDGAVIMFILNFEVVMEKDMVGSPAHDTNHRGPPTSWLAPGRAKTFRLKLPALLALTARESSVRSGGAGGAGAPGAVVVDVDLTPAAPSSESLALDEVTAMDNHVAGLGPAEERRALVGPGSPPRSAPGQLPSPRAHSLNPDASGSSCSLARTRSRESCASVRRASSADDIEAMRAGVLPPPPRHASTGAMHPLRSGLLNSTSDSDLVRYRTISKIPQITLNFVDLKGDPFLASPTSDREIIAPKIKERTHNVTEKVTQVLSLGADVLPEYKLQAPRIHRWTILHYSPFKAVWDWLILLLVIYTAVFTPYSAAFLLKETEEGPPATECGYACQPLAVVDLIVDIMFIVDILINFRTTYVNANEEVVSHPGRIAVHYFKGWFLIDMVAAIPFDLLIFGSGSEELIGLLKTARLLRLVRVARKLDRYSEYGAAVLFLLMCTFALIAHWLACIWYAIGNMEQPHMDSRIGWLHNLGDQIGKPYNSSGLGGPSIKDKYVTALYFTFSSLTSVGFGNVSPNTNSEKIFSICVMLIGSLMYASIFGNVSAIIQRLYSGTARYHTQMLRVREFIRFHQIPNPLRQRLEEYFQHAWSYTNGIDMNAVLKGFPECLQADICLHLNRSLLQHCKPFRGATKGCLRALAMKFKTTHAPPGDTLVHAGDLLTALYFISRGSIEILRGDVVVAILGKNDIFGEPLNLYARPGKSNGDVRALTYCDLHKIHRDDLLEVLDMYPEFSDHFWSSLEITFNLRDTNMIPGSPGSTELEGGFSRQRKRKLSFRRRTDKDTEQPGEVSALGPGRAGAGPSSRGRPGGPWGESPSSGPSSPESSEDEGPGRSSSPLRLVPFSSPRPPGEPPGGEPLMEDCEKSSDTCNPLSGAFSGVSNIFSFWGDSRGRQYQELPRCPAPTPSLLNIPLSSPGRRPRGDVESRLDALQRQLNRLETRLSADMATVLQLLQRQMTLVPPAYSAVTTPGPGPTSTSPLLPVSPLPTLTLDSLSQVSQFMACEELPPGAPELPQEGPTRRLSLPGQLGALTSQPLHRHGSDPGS
Sequence of Luciferin 4-monooxygenase (Photinus pyralis) (P08659 whole entry, looked up): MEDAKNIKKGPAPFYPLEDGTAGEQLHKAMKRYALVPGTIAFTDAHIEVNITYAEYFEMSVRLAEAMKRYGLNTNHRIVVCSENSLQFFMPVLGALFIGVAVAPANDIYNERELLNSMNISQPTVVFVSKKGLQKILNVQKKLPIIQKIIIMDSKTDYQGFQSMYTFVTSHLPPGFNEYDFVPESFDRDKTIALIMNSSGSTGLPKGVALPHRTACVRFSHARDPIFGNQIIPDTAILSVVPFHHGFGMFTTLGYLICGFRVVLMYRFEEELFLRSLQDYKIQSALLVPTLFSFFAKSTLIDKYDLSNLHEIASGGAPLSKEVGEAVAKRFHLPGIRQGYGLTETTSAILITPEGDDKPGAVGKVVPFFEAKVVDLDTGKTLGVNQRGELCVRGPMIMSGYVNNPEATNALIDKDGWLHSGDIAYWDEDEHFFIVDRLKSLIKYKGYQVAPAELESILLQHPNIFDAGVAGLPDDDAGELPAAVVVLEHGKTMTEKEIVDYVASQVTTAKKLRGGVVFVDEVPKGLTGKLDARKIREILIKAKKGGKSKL

CC[C@@H](CO)NC(=O)[C@@H]1C=C2c3cccc4c3c(cn4C)C[C@H]2N(C)C1
Potency [1]: inactive | Potency [2]: inactive | Potency [3]: inactive | Potency [4]: inactive | Potency [5]: inactive | outcome [6]: inactive | outcome [7]: inactive

Cc1cccc(C)c1NC1=NCCCS1
Potency [1]: inactive | Potency [2]: inactive | Potency [3]: inactive | Potency [4]: inactive | Potency [5]: inactive | Potency [8]: inactive | outcome [9]: inactive | outcome [6]: inactive | outcome [7]: inactive | Potency [10]: inactive

CC(CCc1ccccc1)NC(C)C(O)c1ccc(O)cc1 (centres undefined)
Potency [1]: 7.08 µM (active) and 2 µM (active) | Potency [2]: inactive | Potency [3]: inactive | outcome [9]: inactive | outcome [7]: inactive | Potency [10]: inactive

CCN(CC)CCOC(=O)C(O)(c1ccccc1)c1ccccc1
Potency [1]: 15.8 µM (active) | Potency [2]: inactive | Potency [3]: inactive | Potency [5]: inactive

N[C@@H](Cc1ccc(N(CCCl)CCCl)cc1)C(=O)O
Potency [2]: inactive | Potency [4]: 9.07 µM (active)

Cc1ccc2c(n1)Oc1ccc(C(C)C(=O)OCC(=O)N(C)C)cc1C2 (centres undefined)
Potency [2]: 14.4 µM (active)

CCCN1CCC[C@@H]2Cc3nc(N)ncc3C[C@H]21
Potency [1]: inactive | Potency [8]: inactive | outcome [9]: inactive | outcome [6]: inactive | outcome [7]: inactive

CCC1(C2=NCCN2)Cc2ccccc2O1 (centres undefined)
Potency [1]: inactive | Potency [2]: inactive | Potency [3]: inactive | Potency [4]: inactive | outcome [9]: inactive | outcome [6]: inactive | outcome [7]: inactive | Potency [10]: inactive

NN=C(N)N
Potency [1]: inactive | Potency [2]: inactive | Potency [3]: inactive | Potency [4]: inactive | Potency [8]: inactive | outcome [9]: inactive | outcome [6]: inactive | outcome [7]: inactive | Potency [10]: inactive

COc1ccc(C(CN(C)C)C2(O)CCCCC2)cc1 (centres undefined)
Potency [1]: inactive | Potency [2]: inactive | Potency [3]: inactive | Potency [4]: inactive | Potency [8]: inactive | outcome [9]: inactive | outcome [6]: inactive | outcome [7]: inactive

Cc1c(OCC(F)(F)F)ccnc1CS(=O)c1nc2ccccc2[nH]1 (centres undefined)
Potency [4]: inactive

CC(=O)[C@H]1CC[C@H]2[C@@H]3CC[C@H]4C[C@H](O)CC[C@]4(C)[C@H]3C(=O)C[C@]12C
Potency [2]: inactive | Potency [5]: inactive | Potency [8]: inactive | outcome [9]: inactive | outcome [6]: inactive | outcome [7]: inactive | Potency [10]: inactive

CC(C)=CCOc1c2occc2cc2ccc(=O)oc12
Potency [2]: inactive | outcome [9]: inactive | outcome [6]: inactive | outcome [7]: inactive | Potency [10]: inactive

CC(O)(CS(=O)(=O)c1ccc(F)cc1)C(=O)Nc1ccc(C#N)c(C(F)(F)F)c1 (centres undefined)
Potency [8]: inactive | outcome [9]: inactive | outcome [6]: inactive | outcome [7]: inactive | Potency [10]: inactive | Potency [11]: inactive | outcome [12]: inactive | Potency [13]: inactive | viability (% of control) [14]: 109% | viability, percent of control [15]: 95.3%

C[C@@H]1[C@@H](C(=O)C[C@H]2O[C@@H]3O[C@]4(C)CC[C@@H]5[C@H](C)CC[C@@H]([C@H]2C)[C@@]35OO4)O[C@@H]2O[C@]3(C)CC[C@H]4[C@H](C)CC[C@@H]1[C@@]24OO3
Potency [11]: inactive | outcome [12]: inactive | Potency [13]: inactive | viability (% of control) [14]: 6.12% | viability, percent of control [15]: 21.3%

CCCCC/C=C\C/C=C\C/C=C\C/C=C\CCCC(=O)NC1CC1
Potency [11]: inactive | outcome [12]: inactive | viability (% of control) [14]: 86.9% | viability, percent of control [15]: 109%

O=c1[nH]c2ccccc2n1CCCN1CCC(n2c(=O)[nH]c3cc(Cl)ccc32)CC1
Potency [2]: inactive | Potency [4]: 36.1 µM (active) | Potency [8]: inactive | outcome [9]: inactive | outcome [6]: inactive | outcome [7]: inactive | Potency [10]: inactive

Cc1sc2c(c1C)C(c1ccc(Cl)cc1)=N[C@@H](CC(=O)OC(C)(C)C)c1nnc(C)n1-2
Potency [11]: inactive | outcome [12]: inactive | viability (% of control) [14]: 2.73% | viability, percent of control [15]: 13.5%

NC(=Nc1ccccc1)Nc1ccccc1
Potency [2]: inactive | Potency [5]: inactive

Cc1cc2c(C(C)C)c(O)c(O)c(C=O)c2c(O)c1-c1c(C)cc2c(C(C)C)c(O)c(O)c(C=O)c2c1O
Potency [11]: 4.69 µM (active) | Potency [13]: 5.95 µM (active)

Cn1cc(C2=C(c3cn(C4CCN(Cc5ccccn5)CC4)c4ccccc34)C(=O)NC2=O)c2ccccc21
Potency [11]: inactive | outcome [12]: inactive | Potency [13]: 6.68 µM (active) | viability (% of control) [14]: 3.76% | viability, percent of control [15]: 33.2%

CCCSc1ccc2nc(NC(=O)OC)[nH]c2c1
Potency [4]: inactive | Potency [5]: 1.07 µM (active)

CN1CCc2cccc3c2[C@H]1Cc1ccc(O)c(O)c1-3
Potency [3]: 32.2 µM (active)

CN(C)CCN(C)CCc1ccc(Cl)c(Cl)c1
Potency [11]: inactive | outcome [12]: inactive | viability (% of control) [14]: 74% | viability, percent of control [15]: 73.4%

CNC(=O)N1N=C(c2ccc(N)cc2)c2cc3c(cc2CC1C)OCO3 (centres undefined)
Potency [11]: inactive | outcome [12]: inactive | Potency [13]: inactive | viability (% of control) [14]: 5.8% | viability, percent of control [15]: 20%

CC(C)n1c(C=C[C@H](O)C[C@H](O)CC(=O)O)c(-c2ccc(F)cc2)c2ccccc21
viability (% of control) [14]: 83.4% | viability, percent of control [15]: 74.8%

CNC(=O)c1ccc(N2C(=S)N(c3ccc(C#N)c(C(F)(F)F)c3)C(=O)C23CCC3)cc1F
Potency [11]: inactive | outcome [12]: inactive | Potency [13]: inactive | viability (% of control) [14]: 71.2% | viability, percent of control [15]: 77.6%

CNCCC(Oc1ccc(C(F)(F)F)cc1)c1ccccc1 (centres undefined)
Potency [4]: inactive

CS(=O)c1ccc(-c2nc(-c3ccc(F)cc3)c(-c3ccncc3)[nH]2)cc1 (centres undefined)
viability (% of control) [14]: 92.2% | viability, percent of control [15]: 100%

O=C(O)C(=O)c1cn(Cc2ccccc2)c2ccc(-c3ccc(OC(F)(F)F)cc3)cc12
Potency [11]: 18.7 µM (active) | outcome [12]: inactive | Potency [13]: 16.8 µM (active) | viability (% of control) [14]: 75.1% | viability, percent of control [15]: 68.4%

Cc1cccc(C)c1NC(=O)CN1CCCC1=O
Potency [2]: inactive | Potency [8]: inactive | outcome [9]: inactive | outcome [6]: inactive | outcome [7]: inactive | Potency [10]: inactive

CC[N+](C)(C)c1cccc(O)c1
Potency [10]: inactive

CO[C@@H](C(=O)N1Cc2[nH]nc(NC(=O)c3ccc(N4CCN(C)CC4)cc3)c2C1)c1ccccc1
Potency [13]: 11.9 µM (active) | viability, percent of control [15]: 77.1%

CNCC[C@H](Oc1cccc2ccccc12)c1cccs1
Potency [4]: 20.3 µM (active)
